# Among all 48,000 compounds or so, about 13,000 (27%) showed an effect of 50% or more. The list shows a part of the results.
# Test system: Wolbachia pipientis
# Experiment: Anti-Wolbachia Cell-Based Screen
# Format: functional
# Design: scale not given: in the data most compounds retested in dose-response had high values
# Conditions: 5 µM
row,Structure (SMILES),Percent Effect [%]
1,CS(=O)(=O)NCc1cc(=O)n2c(n1)CN(Cc1ccco1)CCC2.O=C(O)C(F)(F)F,-0.8444
2,CC(C)c1nc(C2CCCN(C(=O)CCCn3cccn3)C2)no1 (stereo unspecified),95.04
3,Cc1ccsc1CN1CCCC(CNC(=O)c2ccc(N)nc2)C1 (stereo unspecified),1.774
4,Cc1cc(C(=O)N2C[C@@H](CN3CCOCC3)C[C@H](CO)C2)nc(C)n1,-2.252
5,COCC(O)CN1CCC(=O)N(CC=C(C)C)Cc2ccccc21 (stereo unspecified),122.6
6,O=C(Cc1cccnc1)N1CCC(c2nnc(-c3ccccn3)o2)CC1,116.7
7,CCn1ncc2c1C(COCC1CC1)N(Cc1nccs1)CC2.O=C(O)C(F)(F)F.O=C(O)C(F)(F)F (stereo unspecified),-10.7
8,Cc1cc(=O)[nH]c(-n2nc(C)c(CCC(=O)NCc3cccs3)c2C)n1,127.2
9,CCNC(=O)C1CCCN(c2cccc(C(F)(F)F)n2)C1 (stereo unspecified),5.494
10,OCc1c(Cl)ncn1-c1ccc(F)cc1,124.8
11,Cc1cccc(C(C(=O)N2CC(c3ccncc3)C2)N(C)C)c1 (stereo unspecified),-5.316
12,O[C@H]1CN(Cc2ccnc(N3CCCC3)n2)CC[C@@]12CCCO2,120.1
13,CSc1ccc(C2CC(=O)Nc3c2c(=O)[nH]c2ncnn32)cc1 (stereo unspecified),-5.097
14,COC[C@H]1CC[C@H]2[C@H](CCN2S(=O)(=O)Cc2ccccc2)O1,-8.908
15,CN(Cc1ccc(F)cc1C#N)CC(F)(F)F,-4.053
16,O=c1[nH][nH]cc1-c1ccnc(NCCc2cccnc2)n1,116.1
17,COc1ccc(CC2CCCN2CCCC#N)cc1 (stereo unspecified),3.146
18,CN(C)C(=O)COCC1CN(CC2CCOCC2)Cc2ncn(C)c21 (stereo unspecified),99.32
19,CCCn1cc(-c2ccnc(NC3CCc4ccccc43)n2)c(C)n1 (stereo unspecified),-0.7424
20,COc1cccc2c1OCC(CNC(=O)CCCN1CCOCC1)C2 (stereo unspecified),2.111
21,CC(C)n1cc(CN2CCCN(C(=O)c3ccnn3C)CC2)cn1,-7.528
22,Cc1cc(CN2CCN(C(=O)C3(C#N)CCCC3)CC2)on1,-5.531

row,Structure (SMILES),Percent Effect [%]
1,CC(C)n1cc(CN2CCCN(C(=O)C3CCOC3)CC2)cn1 (stereo unspecified),103.2
2,Cc1nc(-c2ccccc2)ccc1C(=O)N1CCn2c(C)nnc2C1,-4.566
3,Cc1ccc2nc(C(=O)N3CCC(CCn4cccn4)CC3)cn2c1,-8.837
4,CNc1nc(C2CCCCN2C(=O)COC)nc2c1CN(C)CC2 (stereo unspecified),112
5,Cc1cnc(CC2COCCN(C(=O)c3cncs3)C2)cn1 (stereo unspecified),133.5
6,CC(C)N(CC1CCCN(CC(N)=O)C1)C(=O)OC(C)(C)C (stereo unspecified),12.71
7,Cc1cccc(C(=O)N2C[C@@H]3OCCN(c4ncccn4)[C@@H]3C2)n1.O=C(O)C(F)(F)F.O=C(O)C(F)(F)F,-4.674
8,COCCN1CCC2(CC1)CC(NCc1cncn1C)c1ccccc12.O=C(O)C(F)(F)F.O=C(O)C(F)(F)F (stereo unspecified),-4.638
9,CN(C)[C@H]1C[C@@H](Cc2cc(-c3ccc(F)cc3)on2)C1(C)C,-8.527
10,CCOc1ccc(NS(=O)(=O)c2cc(C)c(C(=O)O)s2)c(C)c1,5.769
11,O=C(CO)N1CCCC(N2CCN(c3ccccc3F)CC2)C1 (stereo unspecified),13.62
12,O=C(c1ccc(-c2cc[nH]n2)cc1)N1CC[C@H](CO)[C@H](O)C1,0.4
13,O=c1cc2c(nn1CN1CCN(c3ccccc3)CC1)CCC2,10.03
14,CN1CCN(c2ccc(NS(=O)(=O)c3ccc(Br)s3)cc2C(=O)O)CC1,107.3
15,NS(=O)(=O)CCNC(=O)c1nnn(-c2ccccc2)c1C1CC1,-6.368
16,Cc1nnc(C(C)N(C)Cc2c(C)nn(-c3ccccc3C)c2C)o1 (stereo unspecified),-9.364
17,Cc1cc(NC(=O)N2CCN(C)CC2C)n(C)n1 (stereo unspecified),-19.14
18,Cc1nc(C)c(CNC[C@@]2(COc3cccnc3)C[C@@H](O)[C@@H](O)C2)s1.Cl.Cl,0.5308
19,C[C@H](N)C(=O)N1CCC(c2[nH]ncc2-c2ccccc2)CC1,108.2
20,O=C(NCc1cccs1)c1nc2c(o1)CN(CC1CC1)C2.O=C(O)C(F)(F)F,-6.948
21,CCOCCOC(C)C(=O)Nc1ccc2ccn(CCN(C)C)c2c1 (stereo unspecified),3.941
22,CCCc1cc(NC(=O)c2cc(N3CCNC3=O)c(F)cc2F)n[nH]1,-4.311

row,Structure (SMILES),Percent Effect [%]
1,O=C1CC(N(C(=O)Cc2csc(-c3ccccc3)n2)C2CC2)C(=O)N1 (stereo unspecified),1.029
2,CSc1ncccc1C(=O)N1C[C@H]2CC[C@@H]1CN(c1cnccn1)C2,-13.27
3,O=C(C1CCOC1)N1CCC(OCc2ccccc2)CC1 (stereo unspecified),104.9
4,CC(=O)NC(C)CC(=O)NCc1cccnc1Oc1ccccc1C (stereo unspecified),-2.321
5,COc1ccc(N2CCN(C(=O)CCn3nccc3C)CC2(C)C)cc1,-0.9656
6,CCN(CC)CCn1ccnc1-c1cccc(C#N)c1,11.68
7,CCN(CC)CCn1ccnc1-c1[nH]cnc1C,9.707
8,CCCNC(=O)C[C@@H]1CCN(C(=O)c2cccnc2)C[C@@H]1CC,-4.226
9,CS(=O)(=O)NC[C@@H]1OC[C@H]2CN(Cc3ccccc3)CC[C@H]21.O=C(O)C(F)(F)F,107.1
10,CCc1csc(CCNC(=O)C2CC(=O)N(C(C)C)C2)n1 (stereo unspecified),2.498
11,Cn1cc(CN2CCO[C@@H]3CN(C4CCCC4)C[C@@H]3C2)cn1.O=C(O)C(F)(F)F.O=C(O)C(F)(F)F,-1.397
12,COCCCC1CCCN(C(=O)CCc2cc(O)no2)C1 (stereo unspecified),-11.88
13,COc1ccc(NC(=O)NC(C)(C)c2noc(C)n2)cc1,-12.65
14,COCCN(Cc1ccc(C)o1)C(=O)Nc1ncc(C)s1,4.146
15,COCCCN(C)S(=O)(=O)c1ccc(Cl)cc1C#N,-9.182
16,Cc1ccc(SCCN(C)C(=O)c2cn([C@H]3CC[C@@H](N)CC3)nn2)cc1,1.127
17,Cc1ccc2cc(C3(O)CCN(C(=O)CN4CCCC4)CC3)ccc2n1,-0.9065
18,O=C(Cc1ccc2c(c1)CCC2)N1CCCC(n2cccn2)C1 (stereo unspecified),-2.086
19,CN(Cc1ccc(-n2ccnc2)cc1)Cc1ncc[nH]1,-4.002
20,Cc1noc2ncc(C(=O)NCC3CCN(C(C)C)C3)cc12 (stereo unspecified),-9.955
21,Cc1nn(C(C)C)c(C)c1NC(=O)c1ccccc1,-6.028
22,C1CC(c2noc(C3CC3)n2)CN(CCOCC2CC2)C1 (stereo unspecified),14.88

# — ChEMBL document CHEMBL3988442, “University of Dundee, Small-Polar-MMV Screening Library” (2021)
